From PubChem
KDM5B inh: blocks human KDM5B histone demethylase activity | Q9UGL1 | KDM5B demethylase, FDH-coupled NADH fluorescence (FDH is formaldehyde dehydrogenase) | Potency, µM (titrated, usually from 57.7 µM), most hits filed as inhibitors | 220,000 compounds, 2.6% hits | AID 1347165; active = well fitted inhibition curve with a large enough effect; note: 0% is about no effect; nearly all actives have a fitted effect of over 70% in size
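Measured: NADH fluorescence change, 30 min, RT. System: KDM5BΔAP 200 nM final, H3K4me3 peptide, α-KG, Fe(II), ascorbate, NAD⁺ plus FDH, pH 7.5 HEPES. Compounds: titrated, 10 min pre-incubation with enzyme.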
* = called active by the depositor. This is one part of a sample in which hits are shown more often than they occur. Potency is the fitted concentration of half-maximal effect.

Screening COCCNC(=O)c1cn2ccnc(-c3ccc(OC)cc3)c2n1 returned KDM5B inh 20µM*.
For Cc1cnc(NC(=O)c2csc(NCC(C)C)n2)s1 the results were KDM5B inh inactive.
Screening O=C(COc1ccc(F)cc1)N1CCC(Oc2ncccc2C(=O)N2CCCCC2)C1 (centres undefined) returned KDM5B inh inactive.
For COC(=O)[C@@H]1Cc2c([nH]c3ccccc23)[C@H]2C[C@@H](NCCc3cnc[nH]3)C[C@@H](c3cccc(Cl)c3)N21 the results were KDM5B inh inactive.
COc1cccc(NC(=O)c2cc3c(N4CCCC4)nc(C)cn3n2)c1 was read as KDM5B inh 35µM*.
`Cc1noc(C)c1-c1cc2c(c(-c3ccccc3F)c1)C(=O)N(C)C2` gave KDM5B inh inactive.
`Cc1ccccc1OCC(O)CN(Cc1ccccc1)Cc1ccccc1` (centres undefined) gave KDM5B inh inactive.
For O=C(c1cccc(C(F)(F)F)c1)N1CCN(C/C=C/c2ccccc2)CC1 the results were KDM5B inh inactive.
O=C(Nc1c(-c2cc(=O)oc3ccc(Cl)cc23)oc2ccccc12)C1CC1 was read as KDM5B inh inactive.
Screening OCCNc1ncnc2c1cnn2-c1ccccc1Cl returned KDM5B inh inactive.
CN(C)C(=O)c1ccc(-c2cnc3[nH]cc(CC(=O)N4CCOCC4)c3c2)cc1 was read as KDM5B inh inactive.
Screening c1ccc(Cn2nc(C3CCOCC3)nc2C2CCC2)cc1 returned KDM5B inh inactive.
CNC(=O)NC(=O)C(C)Sc1ccc2ccccc2n1 (centres undefined) was read as KDM5B inh inactive.
Screening CCn1cc(S(=O)(=O)NCC2Cn3cccc3CN2Cc2ccccc2)cn1 (centres undefined) returned KDM5B inh 28µM*.
N#Cc1cccc(NC(=O)O[C@@H]2CO[C@H]3[C@@H]2OC[C@@H]3Nc2nccc(-c3cccc(F)c3)n2)c1 was read as KDM5B inh 6.3µM*.
`O=C(Nc1c(NCc2ccccc2)c2ccccc2oc1=O)c1ccccc1F` gave KDM5B inh inactive.
For Cc1ccc(NC(=S)NCC2(C)CC(NC(=S)Nc3ccc(C)cc3C)CC(C)(C)C2)c(C)c1 (centres undefined) the results were KDM5B inh inactive.
`COc1ccccc1NC(=O)Cn1ccc2cc(Cl)ccc21` gave KDM5B inh inactive.
COc1cccc(-c2noc(COc3ccc4ccc(=O)oc4c3)n2)c1 was read as KDM5B inh inactive.
O=C(NCCc1ccccc1)c1ccc2c(c1)OCO2 was read as KDM5B inh inactive.
Screening CC(C)CCOc1cccc(N)c1 returned KDM5B inh inactive.
O=S1(=O)CCN2C(c3cc(F)ccc3F)=CSC2=N1 was read as KDM5B inh inactive.
For CCc1ccc(CNC2CC2)cc1 the results were KDM5B inh inactive.
`COC(=O)N1CCc2nc(C(C)C)nc(-c3ccc(O)cc3)c2C1` gave KDM5B inh inactive.
For Cc1ccc(-n2ncc3c2NC(=O)CC32C(=O)Nc3ccccc32)c(C)c1 (centres undefined) the results were KDM5B inh inactive.
CC(C)(C)NCCC(=O)O was read as KDM5B inh inactive.
Screening COc1ccc(-n2cc(CN3CCN(C)C(C)C3)c(-c3cccc(F)c3)n2)cc1 (centres undefined) returned KDM5B inh 25µM*.
Screening Cc1cc(Nc2ccc(F)cc2C)n2nc(-c3ccco3)nc2n1 returned KDM5B inh inactive.
For Cc1ccc(C(O)CNC(=O)Nc2c(C)cc(C)cc2C)cc1 (centres undefined) the results were KDM5B inh inactive.
For CCNC(=O)CC1COc2ccc(C(=O)NCCOC)cc2N1C (centres undefined) the results were KDM5B inh 32µM*.
For CN1Cc2cccn2CC1CNC(=O)c1ccco1 (centres undefined) the results were KDM5B inh 28µM*.
Screening CC(C)(C)c1ccc(C(=O)NC(Cc2c[nH]c3ccccc23)C(=O)O)cc1 (centres undefined) returned KDM5B inh inactive.
CCOC(=O)C(NC(=O)[C@@H](NC(=O)c1ccc(Cl)cc1Cl)C(C)C)C(=O)OCC was read as KDM5B inh inactive.
`CSCC(=O)N[C@H]1CCN2C(=O)c3cc(/C=C/c4ccccc4)ccc3NC(=O)[C@H]12` gave KDM5B inh 16µM*.
For O=C(Cc1cccc(Cl)c1)NC1CC(=O)N(Cc2ccc(F)cc2)C1 (centres undefined) the results were KDM5B inh inactive.
`COCCN1CCCCCC(O)c2cc(C(=O)N(CCN(C)C)Cc3ccccc3)ccc21` (centres undefined) gave KDM5B inh inactive.
For Cc1ccc(Cn2nc(C)c3cc(C(=O)N4CCN(CC(=O)N(C)C)CC4)sc32)cc1 the results were KDM5B inh inactive.
`CCC(C)NC(=O)c1cc2n(n1)CC(c1ccc3c(c1)OCO3)OC2` (centres undefined) gave KDM5B inh inactive.
Screening CS(=O)(=O)c1cccc(C(=O)NCc2coc(-c3cccs3)n2)c1 returned KDM5B inh inactive.
For CC(C(=O)N1CCCCCC1)N1CCC(c2nc3ccccc3o2)CC1 (centres undefined) the results were KDM5B inh inactive.
Screening CC(C)CCNC(=O)Cn1ccn2nc(-c3ccc(F)cc3)c(CO)c2c1=O returned KDM5B inh inactive.
O=C1Nc2ccccc2CN(Cc2ccc(F)cc2)C12CCNCC2 was read as KDM5B inh 45µM*.
Screening COCCN1C(=O)c2cccn2CC1CNC(=O)c1[nH]nc2c1COc1ccccc1-2 (centres undefined) returned KDM5B inh 28µM*.
`OCC1(CC2CC2)CCCN(Cc2ccccc2OC(F)F)C1` (centres undefined) gave KDM5B inh inactive.
For COc1ccc(-c2ccnc3nc(-c4ccco4)nn23)c(F)c1 the results were KDM5B inh 16µM*.
Screening Cc1noc(C)c1S(=O)(=O)N[C@@H]1CN(Cc2ccccc2)C[C@H]1CN(C)C returned KDM5B inh inactive.
For Cc1c(C(=O)N(CCc2cccs2)Cc2cccs2)[nH]c2c1C(=O)CC(C)(C)C2 the results were KDM5B inh inactive.
COc1cccc(-c2ncc3c(n2)OCCN(Cc2ccc(F)cc2F)C3=O)c1 was read as KDM5B inh 35µM*.
`N#Cc1ccc(CNC(=O)[C@@H]2Cc3nc[nH]c3CN2Cc2ccccc2)cc1` gave KDM5B inh inactive.
For Cc1noc(C)c1[S+](=O)([O-])N1CCCC2(C1)NC(=O)c1ccccc1O2 (centres undefined) the results were KDM5B inh inactive.
For CC(C)CC(NC(N)=O)C(=O)NCCc1ccc(C(F)(F)F)cc1 (centres undefined) the results were KDM5B inh inactive.
Screening Cc1ccc(C)c(C(=O)N2CCOC(CCCc3ccccc3)C2)c1 (centres undefined) returned KDM5B inh inactive.
Screening CN(C)CCCNC(=O)C1CCCN(c2ncnc3nc[nH]c23)C1 (centres undefined) returned KDM5B inh inactive.
Screening COc1cc(C)ccc1OC(=O)C(C)Oc1ccc(Cl)cc1Cl (centres undefined) returned KDM5B inh inactive.
